TPT1 inhibitor – C. albicans TPT1 enzyme inhibition; recombinant caTPT1, FP RNA substrate dephosphorylation; 300,000 tested, 0.81% active; inhibition, % at 5 µM;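 active means inhibition above the mean of all tested compounds plus 3 SD, set per screening campaign, cut at about 24% in these data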;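 further: plate controls were DMSO alone for no effect and ferristatin control at 100 nM for full effect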
HNF4A DNA FP – change in binding of human HNF4 alpha to DNA | HNF4a-FITC DNA binding, fluorescence polarization, 1 h | activity change, % at 10 µM | 360,000 tested, 0.3% active | AID 1224865; in the data active means activity change above about 30%, passing the limit was not always enough
Rpn11 block – inhibitors of human proteasome Rpn11; O00487; human 26S proteasome, Ub4-pepOG fluorescence polarization; 20S core pre-blocked with epoxomicin; inhibition, % at 20 µM; 360,000 tested, 0.59% active; AID 588493;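 active means inhibition at 20 µM, scaled to each plate's controls, above about 33%, limit read from the data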
Target sequence (O00487 whole entry, looked up): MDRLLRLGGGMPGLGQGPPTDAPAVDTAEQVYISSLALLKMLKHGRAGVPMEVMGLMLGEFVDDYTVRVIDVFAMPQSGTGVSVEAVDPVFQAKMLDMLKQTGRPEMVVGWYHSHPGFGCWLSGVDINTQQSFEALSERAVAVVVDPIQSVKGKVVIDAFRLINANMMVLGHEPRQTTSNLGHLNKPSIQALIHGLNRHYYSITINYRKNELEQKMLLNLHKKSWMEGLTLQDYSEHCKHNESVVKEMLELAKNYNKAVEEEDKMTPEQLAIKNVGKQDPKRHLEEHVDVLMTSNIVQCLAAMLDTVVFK
Myeloid diff 2 – myeloid differentiation induction. 360,000 tested, 1% active. ER-HoxA9 myeloid progenitors, lysozyme-GFP differentiation, flow cytometry. calls only at 10 µM;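 active means normalized GFP-positive differentiation at or above the plate's own cutoff, the solvent-only control mean plus 3 SD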;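 further: cells exposed to compound for four days before flow analysis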
Myeloid diff – promotes myeloid progenitor differentiation; shares compounds with Myeloid diff 2; ER-HoxA9 myeloid progenitors, GFP/Mac1 double-positive flow; calls only; 2,300 tested, 2% active;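 active means share of green or green-and-red cells above 9 and 9% in run 1 or 4 and 3% in run 2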
GFP autofluor – flagged as fluorescent in myeloid differentiation counter-screen | shares compounds with Myeloid diff 2 | ER-HoxA9 myeloid progenitors, no estrogen, GFP autofluorescence flow cytometry; vehicle wells 0%, positive control 100% | fluorescence response, % (test concentration not listed) | 2,300 tested, 7.4% active;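 active means over 5% cells positive for green fluorescent reporter, or over 2% positive for both it and APC stain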;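 further: range taken on the double positive population between DMSO and positive control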
* hit, by the source's call; i = inactive; ? = inconclusive; . = no result given; + = active, no number. Compounds with a hit are over-represented: about 2.1% of the library has one in this group of screens.

SMILES	TPT1 inhibitor	HNF4A DNA FP	Rpn11 block	Myeloid diff 2	Myeloid diff	GFP autofluor
Cc1cc(S(=O)(=O)N2CCC3(CC2)OCCN3S(=O)(=O)c2cccs2)ccc1F	-1	-3	-9	i	.	.
Cc1cccc(C)c1N1CCN(CCn2c(=S)[nH]c3ccccc3c2=O)CC1	.	-1	4	i	.	.
Cc1ccc(-c2cc(C(=O)NCc3ccc4c(c3)OCO4)[nH]n2)c(O)c1C	1	2	-1	i	.	.
Nc1nc2n(n1)C1(CCCCC1)C1=C(CCCC1)N2	5	.	.	.	.	.
CC1CCCCN1C(=O)c1ccc(C(=O)N2CCCCC2C)cc1 (stereo not given)	-2	0	6	i	i	0
CCCCOc1ccc(NC(=O)CSc2nnnn2C)cc1	-1	0	8	i	.	.
CCOc1cc(S(=O)(=O)Nc2ccc(Cl)cn2)ccc1F	-3	0	2	+	i	0
COc1ccccc1OCCn1c(=O)oc2ccc(C)cc21	2	3	-11	+	i	0
COC(=O)c1c(NC(=O)CSc2nnc3ccccn23)sc2c1CCC2	2	-2	-6	i	.	.
COc1ccc([N+](=O)[O-])cc1NCC(=O)Nc1cccc(S(=O)(=O)N2CCCC2)c1	.	-1	-1	i	.	.
CC(=O)c1sc(NC(=O)CCS(=O)(=O)c2ccc(C)cc2)nc1C	1	1	0	i	i	0
COC(=O)C1(C(=O)OC)C2CCCCC2N(S(=O)(=O)c2ccc(C)cc2)[C@@H]1CC(C)=O (stereo not given in full)	.	3	.	i	.	.
CN(C(=O)c1cc(S(=O)(=O)N2CCOCC2)cs1)c1ccccc1	-1	-5	1	i	.	.
CCN(CC)c1cc(C)c2cc(NC(=O)c3cccs3)ccc2n1	6	6	0	i	.	.
Nc1nc(NCC2CCCO2)nc(Nc2cccc(Cl)c2)c1[N+](=O)[O-] (stereo not given)	-2	-3	-6	i	.	.
CC[C@]12c3[nH]c4ccc(Cl)cc4c3CCN1C(=O)[C@@H](CC(=O)NCCCn1ccnc1)C[C@@H]2C(=O)N1CCN(C(=O)C2CC2)CC1	.	1	5	i	.	.
c1ccc(COc2ncnc3c2ncn3CCCN2CCN(c3ncccn3)CC2)cc1	.	-2	-14	i	i	0
O=C(/C=C/c1ccco1)NC(=S)Nc1ccccc1O	10	0	24	i	.	.
O=C(/C=C\c1ccco1)NC(=S)Nc1ccccc1O	11	5	20	i	i	0
Cc1nc2ccc(C(=O)Nc3cccc(OCC(=O)N(C)C)c3)cn2c1N(C)CC1CCCCC1	.	-1	6	i	.	.
COc1ccc(/C=C/C(=O)c2ccc[nH]2)c(OC)c1OC	4	-2	2	i	.	.
CC1CCN(C(=O)C(C)OC(=O)CSc2ccc([N+](=O)[O-])cc2)CC1 (stereo not given)	.	5	2	i	.	.
CCOc1ccc(S(=O)(=O)n2cc(F)c(=O)[nH]c2=O)cc1[N+](=O)[O-]	-2	2	-8	?	.	.
Cc1ccc(NC(=O)c2ccc(NS(=O)(=O)c3cccc4cccnc34)cc2)cc1	-3	-6	6	i	.	.
C=CCn1c(N2CCN(c3ccc(OC)cc3)CC2)nc2c1c(=O)[nH]c(=O)n2C	-1	-2	0	i	i	0
SMILES	TPT1 inhibitor	HNF4A DNA FP	Rpn11 block	Myeloid diff 2	Myeloid diff	GFP autofluor
N#Cc1c(-c2ccc(C(F)(F)F)cc2)cc(-c2ccccc2)[nH]c1=S	2	-3	9	+	i	0
O=C(NCCCCc1ccccc1)C12CN(Cc3ccccc3)CC1C(c1ccc([N+](=O)[O-])cc1)=NO2 (stereo not given)	2	-4	3	+	i	0
Cc1sc2ncnc(NCCc3ccc(S(N)(=O)=O)cc3)c2c1C	2	-1	0	i	i	0
CCOc1ccc(CN(C)CC(=O)Nc2cccc3ccccc23)cc1OC	2	-2	8	i	i	0
CCOc1ccc(C(=O)N2CCC(C(=O)c3ccc4c(c3)OCCO4)CC2)cc1	4	0	3	i	i	0
COc1ccc(/C=C2\C(=O)NCC(=O)N2Cc2ccccc2)cc1	0	0	-1	+	i	0
Cc1onc(-c2ccccc2)c1C(=O)Nc1sc2c(c1C#N)CCC2	18	13	21	i	.	.
CSc1nc(N)c2c(C)c(C)sc2n1	2	1	0	i	i	0
CC(=O)N1CCN(S(=O)(=O)c2ccc(C)cc2)C1C (stereo not given)	1	0	3	i	.	.
CCCCCNc1nc2sc3c(c2c(=O)n1-c1cccc(Cl)c1)CCN(C)C3	13	25	.	+	i	1
O=C(CSc1nnc(SCc2cccc3ccccc23)s1)N/N=C/c1c[nH]c2ccccc12	-3	1	3	i	.	.
CC1CC(C)CN(c2ncc3c(n2)CC(c2ccccc2)CC3=O)C1 (stereo not given)	-3	1	0	+	i	0
Cc1ccc(Cl)cc1N1CCN(C(=O)C2CCC(=O)N(C3CCCCCC3)C2)CC1 (stereo not given)	2	-1	24	+	i	1
O=C(Nc1cc(Br)ccc1O)c1cc(-c2ccco2)on1	6	2	13	i	i	0
Cc1nnc(SCCn2c(N(C)Cc3ccccc3)nc3c2c(=O)[nH]c(=O)n3C)s1	-1	2	3	+	i	0
CCc1cc(OCCCCNCc2ccccc2)ccc1Cl	-2	-2	1	i	.	.
CC1(C)O[C@@H]2[C@H](O1)[C@@H](COS(=O)(=O)O)O[C@H]2n1cc(Br)c(=O)[nH]c1=O	.	1	6	+	i	0
O=C(Cn1c(=O)n(Cc2ccco2)c(=O)c2cc(Cl)ccc21)NCC1CCCO1 (stereo not given)	2	3	-4	+	i	0
CC1(C)CC(=O)C=C(C#CC2(O)CCCCC2)C1	.	-8	-8	?	i	0
O=C(Nc1cccc(NC(=O)c2nccc3ccccc23)c1)c1ccco1	1	1	-4	+	i	0
